Several values for one entry are separate records, joined by “and”; a condition that tells them apart may be missing. Equal values may be shown once. More than one record can exist for a structure, and the calls need not agree. Activity calls are given as the source filed them. Where a call stands in place of a potency, no number is given. Calls follow the shape of the full dose curve.
Test system: not listed separately
Assay: qHTS assay to identify small molecule antagonists of the estrogen receptor alpha (ER-alpha) signaling pathway - cell viability counter screen (AID 743074);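 also: HEK293 cells carrying ER-alpha-UAS-bla reporter stimulated with 17beta-estradiol; nearly all actives have a fitted effect of over 45% in size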
Details: ERalpha-bla HEK293 viability, CellTiter-Glo luminescence, 18 h; series mostly up to 69.4 µM; activity, negative = cytotoxicity: at the top concentration

Row | SMILES | Potency | activity, negative = cytotoxicity
1 | CN(C)c1nc(=O)n(C2CCCCC2)c(=O)n1C | inactive | –
2 | Clc1ccc(C(Cl)(Cl)Cl)cc1 | inactive | –
3 | CCOP(=S)(OCC)SCn1c(=O)oc2cc(Cl)ccc21 | inactive | –
4 | COc1ccc(O)c(C(C)(C)C)c1 | inactive | –
5 | CC1=C(C(=O)Nc2ccccc2)SCCO1 | inactive | –
6 | CCCCOCCOC(C)=O | inactive | –
7 | CNC(=O)Oc1cccc2c1OC(C)(C)C2 | inactive | –
8 | O=NN(c1ccccc1)c1ccccc1 | inactive | –
9 | O=C(O)CF | inactive | –
10 | CCOP(=S)(OCC)SCSC(C)(C)C | – | 18.9% [at 79.1 µM] (inactive)
11 | CCOS(=O)(=O)OCC | – | -11.7% (inactive)
12 | ClC(Cl)=C(Cl)C(Cl)=C(Cl)Cl | inactive | –
13 | CC1(C)Cc2cccc(O)c2O1 | inactive | –
14 | CC(C)COC(=O)c1ccccc1C(=O)OCC(C)C | inactive | –
15 | N#Cc1cccnc1 | inactive | –
16 | ClC(Cl)(Cl)c1ccccc1 | inactive | –
17 | CCCCOCC1CO1 (centres undefined) | inactive | –
18 | CCCCCCCCCCCCCl | inactive | –
19 | CCC1(c2ccc(N)cc2)CCC(=O)NC1=O (centres undefined) | inactive | –

Row | SMILES | Potency | activity, negative = cytotoxicity
20 | C=C(C)C#N | – | 15% (inactive)
21 | Cc1cccc(N=Nc2ccc(N(C)C)cc2)c1 | – | 8.73% [at 79.1 µM] (inactive)
22 | O=NN1CCOCC1 | – | -7.05% [at 79.1 µM] (inactive)
23 | c1ccc2c(c1)Nc1ccccc1S2 | – | -17.3% (inactive)
24 | CC[n+]1c(-c2ccccc2)c2cc(N)ccc2c2ccc(N)cc21 | inactive | –
25 | COc1ccc(C=O)cc1OC | inactive | –
26 | CC(C)Nc1nc(Cl)nc(NC(C)C)n1 | inactive | –
27 | O=[N+]([O-])/N=C1\NCCN1Cc1ccc(Cl)nc1 | inactive | –
28 | CCOC(=O)c1ccccc1N | – | -13.5% (inactive)
29 | CN(C)P(=O)(N(C)C)N(C)C | inactive | –
30 | CCCCOC(=O)COC(=O)c1ccccc1C(=O)OCCCC | inactive | –
31 | CC(C)=CC1C(C(=O)OCc2cccc(Oc3ccccc3)c2)C1(C)C (centres undefined) | inactive | –
32 | Clc1cccc(C(Cl)(Cl)Cl)n1 | – | 11.8% (inactive)
33 | CSc1nc(NC(C)C)nc(NC(C)C)n1 | – | 5.92% (inactive)
34 | CNC(=O)CSP(=S)(OC)OC | inactive | –
35 | OC(c1ccc(Cl)cc1)(c1cncnc1)c1ccccc1Cl (centres undefined) | inactive | –
36 | CCC/C=N/O | inactive | –
37 | C[C@]12CCC(=O)C=C1CC[C@@H]1[C@@H]2CC[C@@]2(C)[C@H]1CC[C@]2(C)O | – | 6.16% (inactive)

Molecular target: Estrogen receptor (Homo sapiens) (UniProt P03372)
Sequence (P03372 whole entry, looked up): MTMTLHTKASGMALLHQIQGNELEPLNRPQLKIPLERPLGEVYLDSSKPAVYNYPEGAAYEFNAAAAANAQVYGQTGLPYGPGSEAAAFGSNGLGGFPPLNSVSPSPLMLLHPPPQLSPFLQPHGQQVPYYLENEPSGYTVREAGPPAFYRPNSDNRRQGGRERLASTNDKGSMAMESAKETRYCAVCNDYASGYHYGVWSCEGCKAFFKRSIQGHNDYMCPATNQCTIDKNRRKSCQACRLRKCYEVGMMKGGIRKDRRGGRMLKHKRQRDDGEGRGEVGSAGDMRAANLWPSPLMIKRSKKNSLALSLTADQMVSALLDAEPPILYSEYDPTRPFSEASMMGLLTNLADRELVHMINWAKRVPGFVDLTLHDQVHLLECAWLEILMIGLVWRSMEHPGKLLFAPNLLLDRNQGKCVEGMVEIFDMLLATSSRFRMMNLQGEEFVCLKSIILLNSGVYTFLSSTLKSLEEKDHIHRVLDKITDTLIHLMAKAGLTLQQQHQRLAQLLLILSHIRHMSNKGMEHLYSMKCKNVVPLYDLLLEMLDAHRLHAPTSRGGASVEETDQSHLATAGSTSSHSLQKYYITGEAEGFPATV
Assay: qHTS assay to identify small molecule agonists of the estrogen receptor alpha (ER-alpha) signaling pathway (AID 743075);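 also: HEK293 GripTite cells with ER-alpha and UAS-driven beta-lactamase reporter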; also: potency is read from the fitted curve at half-maximal effect
Details: HEK293 ER-alpha-UAS-bla, beta-lactamase FRET ratio, 18 h; series mostly up to 70.1 µM; activation: at the top concentration

Row | SMILES | Potency | activation
38 | CN(C)c1nc(=O)n(C2CCCCC2)c(=O)n1C | inactive | –
39 | Clc1ccc(C(Cl)(Cl)Cl)cc1 | inactive | –
40 | CCOP(=S)(OCC)SCn1c(=O)oc2cc(Cl)ccc21 | inactive | –
41 | COc1ccc(O)c(C(C)(C)C)c1 | inactive | –
42 | CC1=C(C(=O)Nc2ccccc2)SCCO1 | inactive | –
43 | CCCCOCCOC(C)=O | inactive | –
44 | CNC(=O)Oc1cccc2c1OC(C)(C)C2 | inactive | –
45 | O=NN(c1ccccc1)c1ccccc1 | 53.7 µM [inconclusive] (active) and inactive | –
46 | O=C(O)CF | inactive | –
47 | CCOP(=S)(OCC)SCSC(C)(C)C | inactive | –
48 | CCOS(=O)(=O)OCC | inactive | –
49 | ClC(Cl)=C(Cl)C(Cl)=C(Cl)Cl | inactive | –
50 | CC1(C)Cc2cccc(O)c2O1 | inactive | –
51 | CC(C)COC(=O)c1ccccc1C(=O)OCC(C)C | 13.8 nM [inconclusive] (active) and inactive | –
52 | N#Cc1cccnc1 | inactive | –
53 | ClC(Cl)(Cl)c1ccccc1 | – | 2.11% (inactive)
54 | CCCCOCC1CO1 (centres undefined) | inactive | –
55 | CCCCCCCCCCCCCl | 54.2 µM [activator] (active) and inactive | –
56 | CCC1(c2ccc(N)cc2)CCC(=O)NC1=O (centres undefined) | inactive | –

Row | SMILES | Potency | activation
57 | C=C(C)C#N | inactive | –
58 | Cc1cccc(N=Nc2ccc(N(C)C)cc2)c1 | inactive | –
59 | O=NN1CCOCC1 | inactive | –
60 | c1ccc2c(c1)Nc1ccccc1S2 | inactive | –
61 | CC[n+]1c(-c2ccccc2)c2cc(N)ccc2c2ccc(N)cc21 | 4.25 µM [inconclusive] (active) and 19 µM [inconclusive] (active) and 5.47 µM [inconclusive] (active) | –
62 | COc1ccc(C=O)cc1OC | inactive | –
63 | CC(C)Nc1nc(Cl)nc(NC(C)C)n1 | – | -1.97% (inactive)
64 | O=[N+]([O-])/N=C1\NCCN1Cc1ccc(Cl)nc1 | inactive | –
65 | CCOC(=O)c1ccccc1N | inactive | –
66 | CN(C)P(=O)(N(C)C)N(C)C | inactive | –
67 | CCCCOC(=O)COC(=O)c1ccccc1C(=O)OCCCC | inactive | –
68 | CC(C)=CC1C(C(=O)OCc2cccc(Oc3ccccc3)c2)C1(C)C (centres undefined) | inactive | –
69 | Clc1cccc(C(Cl)(Cl)Cl)n1 | inactive | –
70 | CSc1nc(NC(C)C)nc(NC(C)C)n1 | inactive | –
71 | CNC(=O)CSP(=S)(OC)OC | inactive | –
72 | OC(c1ccc(Cl)cc1)(c1cncnc1)c1ccccc1Cl (centres undefined) | 17.7 µM [activator] (active) and 61.6 µM [inconclusive] (active) | –
73 | CCC/C=N/O | inactive | –
74 | C[C@]12CCC(=O)C=C1CC[C@@H]1[C@@H]2CC[C@@]2(C)[C@H]1CC[C@]2(C)O | 2.13 µM [inconclusive] (active) and 4.25 µM [inconclusive] (active) and 1.39 µM [inconclusive] (active) | –
